Screening data (PubChem)
HP1b binding inh = inhibitors of HP1-beta chromodomain binding to methylated histone tails; P83916; AlphaScreen HP1-beta / biotin-H3K9me3 peptide binding; Potency, µM (doses to about 114 µM), inactives show at the highest dose activity change, negative = inhibition, hits mostly inhibitors; 390,000 compounds, 0.56% hits; also: nearly all actives have a fitted effect of over 70% in size
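HP1-beta protein (50 nM final) preincubated 30 min at room temperature with biotinylated H3(1-18)K9me3 peptide (50 nM) in PBS pH 7.4, 0.01% Tween-20, then compound added for 30 min. AlphaScreen streptavidin donor/nickel chelate acceptor beads (10 ug/mL final), 30 min dark, luminescence read.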
12-LOX inh = blocks human arachidonate 12S-lipoxygenase; purified 12hLO, xylenol orange hydroperoxide absorbance; 580,000 compounds, 1.1% hits; AID 1671190; Potency, µM (titrated, usually from 108 µM), for the others: at the top dose activity change, negative = inhibition, hits mostly inhibitors; P18054; also: % is scaled to controls: 0 for no effect and ±100 for the full control effect
Target sequence (P18054 whole entry, looked up): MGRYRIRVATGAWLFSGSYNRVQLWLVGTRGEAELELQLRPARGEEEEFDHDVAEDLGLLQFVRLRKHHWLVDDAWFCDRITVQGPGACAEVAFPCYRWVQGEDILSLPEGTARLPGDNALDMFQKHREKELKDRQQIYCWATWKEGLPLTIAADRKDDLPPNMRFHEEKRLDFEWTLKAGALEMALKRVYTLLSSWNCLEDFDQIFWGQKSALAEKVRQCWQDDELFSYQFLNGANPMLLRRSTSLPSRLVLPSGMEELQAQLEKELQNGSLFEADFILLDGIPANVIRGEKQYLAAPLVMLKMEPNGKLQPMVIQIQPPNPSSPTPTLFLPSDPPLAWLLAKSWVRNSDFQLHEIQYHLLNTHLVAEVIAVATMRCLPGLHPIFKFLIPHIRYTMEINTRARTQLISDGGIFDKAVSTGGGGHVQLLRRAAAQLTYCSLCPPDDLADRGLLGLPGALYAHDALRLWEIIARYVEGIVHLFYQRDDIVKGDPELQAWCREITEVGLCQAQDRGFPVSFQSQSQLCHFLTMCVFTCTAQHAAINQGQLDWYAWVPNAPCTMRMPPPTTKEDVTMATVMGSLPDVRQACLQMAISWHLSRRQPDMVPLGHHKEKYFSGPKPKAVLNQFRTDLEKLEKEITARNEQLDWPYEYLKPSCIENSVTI
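Purified human 12hLO at 150 nM in 25 mM Hepes, 0.01% Triton X-100, pH 7.0, preincubated 15 min at room temperature with compound. Reaction started with 40 uM arachidonic acid, 30 min at room temperature. Hydroperoxide measured by Fe-xylenol orange, 573/405 nm absorbance ratio.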
G9a block = blocks human histone lysine methyltransferase G9a | Q96KQ7 | G9a H3K9 monomethylation, AlphaScreen, 2 h | Potency, µM (series often up to 102 µM), for the others: at the top dose activity, negative = inhibition, usual class: inhibitors | 350,000 compounds, 8.8% hits | AID 504332; also: % is scaled to controls: 0 for no effect and ±100 for the full control effect; nearly all actives have a fitted effect of over 75% in size
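AlphaScreen detection with an anti-monomethyl H3K9 antibody quantified product after a 2 h room-temperature reaction containing 500 nM biotinylated H3K9 peptide, 20 µM SAM and 20 nM enzyme, which had been preincubated 15 min with compound.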
JMJD2A Tudor = inhibitors of human JMJD2A Tudor domain; O75164; AlphaScreen JMJD2A-Tudor / H3K4me3 peptide binding; Potency, µM (titrated, usually from 114 µM), for inactives: at the highest dose activity change, negative = inhibition, actives largely listed as inhibitors; 390,000 compounds, 4.4% hits; AID 504339; also: % is scaled to controls: 0 for no effect and ±100 for the full control effect; nearly all actives have a fitted effect of over 50% in size
BAZ2B inh = blocks human BAZ2B; AlphaScreen BAZ2B-H3K14Ac peptide displacement; 360,000 compounds, 4.4% hits; Q9UIF8; AID 504333; Potency, µM (doses to about 114 µM), without a hit: top-dose activity change, negative = inhibition, usual class: inhibitors; also: % is scaled to controls: 0 for no effect and ±100 for the full control effect; nearly all actives have a fitted effect of over 60% in size
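Protein-peptide AlphaScreen: BAZ2B 50 nM, b-H3K14Ac 50 nM, 1x PBS pH 7.4 + 0.01% Tween-20. Preincubation 30 min RT; cpd 30 min RT (top 110 uM); beads 20 min RT, light-protected.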
Sfp inh = inhibitors of Bacillus subtilis Sfp phosphopantetheinyl transferase | Q9F4F7 | AID 1490 | Biochemical Sfp PPTase activity, qHTS | Potency, µM, for inactives: largest response in the series, negative = inhibition, hits mostly inhibitors | 310,000 compounds, 3.5% hits;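 also: the enzyme is Sfp with the accession as filed and its product quenches rhodamine fluorescence; 0% = enzyme reaction without inhibitor and -100% = no enzyme wells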
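Reaction rates are the 30-min fluorescence difference (ex 525, em 598 nm) in wells containing 15 nM Sfp, 5 uM rhodamine-CoA and 12.5 uM BHQ-2-YbbR at pH 7.6 with 10 mM MgCl2.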
The depositor's hits bear a star; ? = inconclusive; . = not tested or not shown; [ ] = remark or other dose. Sampled rows, rich in hits. Any-hit rate of the full collection: about 8.7%. Calls follow the shape of the dose curve; as a rule, active = well fitted curve in the direction sought with a large enough effect; inconclusive = small, poorly fitted or top-dose-only effect, or another doubt; inactive = no such curve, though single readings can be large; an effect the other way counts as inactive or inconclusive. Potency is read from the fitted curve at half-maximal effect.

SMILES	HP1b binding inh	12-LOX inh	G9a block	JMJD2A Tudor	BAZ2B inh	Sfp inh
Cc1cc(C)c(CN2CCC3(Cc4ccccc4CNC3=O)C2)c(C)c1 (centres undefined)	.	1µM*	.	.	.	.
COC[C@@H]1CN(C(=O)c2cc(C3CC3)[nH]n2)C[C@H]1c1nc(C2CC2)no1	.	-3.6%	.	.	.	.
Cc1ccc(/C=N/Nc2ccc3c(C(F)(F)F)cc(C(F)(F)F)nc3n2)cc1	26.1%	.	?	0.8%	2.0%	23.1%
Cc1cc(NC(=O)CSc2nnnn2-c2ccc(C)c(Cl)c2)no1	22.9%	3.9%	44.7µM*	-7.0%	7.3%	-2.4%
O=C(c1cccc(Cl)c1)N1CCC(n2c(=O)[nH]c3ccccc32)CC1	.	2.9%	.	.	.	.
Nc1nc(NC(=O)CCC(=O)O)nn1-c1ccccc1	18.5%	-0.6%	.	22.4µM*	50.1µM*	7.4%
O=C1CC(c2noc(-c3ccc(F)cc3)n2)CN1c1ccc(F)c(Cl)c1 (centres undefined)	.	19.0%	.	.	.	.
CS(=O)(=O)N1CCC(C2CCN(C(=O)Cc3c[nH]c4ccccc34)C2)CC1 (centres undefined)	.	12.7%	.	.	.	.
Cc1noc(-c2ccc(OC(F)(F)F)cc2)c1C(=O)NCCCOC(C)C	.	25.0%	.	.	.	.
CCOC(=O)c1c(-c2ccc(C)o2)csc1NC(=O)CN1CCCCC1	20.7%	100.9%	39.8µM*	19.2%	?	7.94µM*
O=C(O)c1ccc(NS(=O)(=O)c2cc(Cl)ccc2Cl)cc1	46.8%	65.7%	-4.7%	0.7%	-19.6%	10.3%
O=C(N/N=C/c1ccc(O)c([N+](=O)[O-])c1)c1ccncc1	28.7%	0.1%	.	-14.4%	23.2%	?
CN(C)CC1(O)CCC2(CCN(C(=O)c3nccc4ccccc34)CC2)CC1	.	52.8%	.	.	.	.
CC(=O)c1ccc(N2CCN(C(=O)C3(S(=O)(=O)c4ccc(Cl)cc4)CC3)CC2)cc1	6.8%	-8.1%	-25.4%[59 µM]	-7.1%	?	13.9%
COc1ccc(Cl)cc1S(=O)(=O)N1CCC2(CCCNC2)C1 (centres undefined)	.	34.5%	.	.	.	.
Cc1c(Cl)cccc1NC(=O)Nc1c(C)n(C)n(-c2ccccc2)c1=O	38.4%	4.4%	79.4µM*	-2.1%	-1.4%	11.8%
COc1ccc(C)cc1NC(=O)CCc1ccc2c(c1)CN(C(=O)C1CC1)CCO2	.	24.2%	.	.	.	.
c1coc(CN2CC(Oc3ccc(-c4noc(-c5ccncc5)n4)cc3)C2)c1	.	-20.8%	.	.	.	.
Cc1nn(C)cc1/C=C1\SC(=S)NC1=O	38.2%	?	?	-12.9%	14.1%	-12.9%
CCC(Sc1n[nH]c(=O)[nH]c1=O)C(=O)OCc1ccccc1 (centres undefined)	28.3%	5.8%	?	-10.4%	-0.4%	?
CC(C)c1nnc(N2C(=O)C(O)=C(C(=O)c3cccs3)C2c2ccccc2)s1 (centres undefined)	8.3%	?	25.1µM*	-28.4%	79.4µM*	?
Cc1cc(=O)n(CC(=O)NC(C)CCc2ccccc2)c(N2CCOCC2)n1 (centres undefined)	.	-2.3%	.	.	.	.
Cc1ccc2sc(NNC(=O)C3COc4ccccc4O3)nc2c1C (centres undefined)	-8.3%	?	31.6µM*	?	?	?
Cc1[nH]n(C(N)=S)c(=O)c1N=Nc1cccc(Cl)c1	-0.8%	0.0%	39.8µM*	-25.8%	-4.0%	5.7%
N#Cc1ccsc1NC(=O)c1ccccc1Cc1ccccc1	.	-45.9%	.	.	.	.
SMILES	HP1b binding inh	12-LOX inh	G9a block	JMJD2A Tudor	BAZ2B inh	Sfp inh
CC1CCC(C(C)C)C(OC(=O)C2=C3c4ccccc4S(=O)(=O)N3CC2)C1 (centres undefined)	54.2%	?	25.1µM*	28.2%	-2.7%	-1.4%
O=C(NCc1cccnc1)c1ccc(NC(=O)c2ccc(Br)cc2)cc1	35.3%	?	44.7µM*	-32.6%	-12.9%	-18.3%
COc1ccc(-c2c(C)oc3cc(OS(=O)(=O)c4ccc(C)cc4)ccc3c2=O)cc1	.	3.8%	.	.	.	.
Nc1nonc1-c1nc2ccccc2n1CC(=O)Nc1ccccc1	13.5%	31.4%	6.2%[12.7 µM]	-2.1%	-2.1%	6.1%
O=C(/C=C/c1ccco1)N1CCN(S(=O)(=O)c2cccs2)CC1	?	?	39.8µM*	?	?	15.8µM*
CC(=N\O)/C(CN(C)C)=N/O	24.0%	-23.3%	?	79.4µM*	0.4%	-23.1%
COCCn1c(C)cc(C(=O)COC(=O)c2ccc([N+](=O)[O-])o2)c1C	4.3%	-49.2%	79.4µM*	?	44.7µM*	4.1%
Cc1cc(C(=O)N/N=C2\CC(=O)c3ccccc32)c(C)n1-c1ccc(F)cc1	27.7%	6.8%	50.1µM*	-4.4%[11.4 µM]	39.8µM*	1.1%
Cc1cc(C(=O)CSc2nnc(-c3cccs3)n2Cc2ccccc2)c(C)n1C	-22.1%	-18.2%	?	?	.	-22.9%
COc1ccc(/C=C/C(=O)NC(=S)NNC(=O)c2cccnc2)cc1OC	45.8%	0.0%	-6.5%[12.7 µM]	-12.1%	3.2%	6.4%
COc1cc2c(cc1OC)CN(C(=S)Nc1cccc(Cl)c1C)CC2	15.5%	0.1%	-6.0%	-12.6%	-5.2%	11.5%
Cc1ccc2c(c1)c1nnc(SCC(=O)N3CCN(c4ccc(F)cc4)CC3)nc1n2CC(=O)O	6.9%	?	-4.9%[59 µM]	-23.2%	-30.2%	70.8µM*
COc1ccccc1CN1C[C@@H]2C(=O)N(CCCN3CCCC3=O)C(=O)[C@@H]2C1	.	44.1%	.	.	.	.
O=C(CCl)N(Cc1ccccc1)c1ccccc1	74.1%	-20.6%	-33.2%	5.8%	-10.7%	10.7%
Cc1cccc(CN(C(=S)Nc2c(C)cccc2C)c2cccnc2)c1	23.3%	44.6%	?	-15.8%	79.4µM*	0.7%
OC(CNCC1CCCO1)COc1ccc(OCC(O)CNCC2CCCO2)cc1 (centres undefined)	7.1%	.	1.6%[59 µM]	5.6%	4.3%	9.4%
Cc1ccc(NC(=O)C(=O)NCCN2CCN(S(=O)(=O)c3ccc(F)cc3)CC2)cc1C	.	8.2%	.	.	.	.
O=[N+]([O-])c1ccc(OCCCCN2CCc3ccccc3C2)cc1	?	?	35.5µM*	20µM*	79.4µM*	-27.8%
O=C(O)c1cccc(NS(=O)(=O)c2ccc(-c3ccc(S(=O)(=O)Nc4cccc(C(=O)O)c4)cc3)cc2)c1	23.9%	-4.5%	50.1µM*	-26.8%	-13.4%	11.9%
CCOc1cc(C2CC(=O)N3CN(c4ccccc4)CSC3=C2C#N)cc(Br)c1O (centres undefined)	.	1.78µM*	.	.	.	.
CCN1CCN(c2ccc(S(=O)(=O)N3CCOCC3)cc2NC(=O)/C=C/c2ccc(OC)c(OC)c2)CC1	9.7%	?	14.1µM*	-20.0%	6.2%	.
CCn1c2ccccc2c2nnc(SCc3ccc(C(=O)OC)o3)nc21	25.8%	-15.9%	?	-21.5%	-26.2%	31.6µM*
